The values that follow come from PubChem BioAssay AID1347056 (Sanford-Burnham Center for Chemical Genomics, 2019).

Broadly, the inhibition is the drop in the measured response relative to a control, in per cent.

The campaign covered roughly 360,000 compounds. About 3,600 (1%) were called active. Many of the other results were omitted from the sample, so actives are more common in it than they were. Values without a mark were called inactive.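 The calls were made as follows: active = compounds whose plate-normalised and pattern-corrected inhibition of the luciferase reporter signal at the single screening dose is 50% or more; inactive = the rest.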

A short description of the experiment: inhibitors of TROY-driven NF-kB signaling, primary screen, Q293 LMP1-TROYcd cells, NF-kB luciferase, uHTS (AID 1347056). The following applies: Q293 LMP1-TROYcd NF-kB luciferase reporter, 4 h; at 10 µM; active compounds read high. (A reporter such as luciferase makes a cellular process visible.)
For `CCn1c(/C=C/c2ccc([N+](=O)[O-])o2)nc2ccccc2c1=O`, the inhibition is 1.09%.

As to `COc1ccc(CCN2C(=O)c3[nH]nc(-c4ccccc4O)c3C2c2ccc(C)cc2)cc1OC` (stereo not given), the inhibition is 22.8%. Consider `COc1ccc(Cc2nnc(SCC(=O)Nc3ccc(C)c(C)c3)o2)cc1OC`, for which the inhibition was 8.78%. For `CCOc1cccc(/C=C/c2ccc3ccccc3n2)c1OC(C)=O`, the inhibition is 33.9%. Regarding `CCOC(=O)[C@]12CCC=C1N(Cc1ccco1)C(=O)[C@H](CC(=O)N1CCSCC1)C2`, the inhibition is -1.7%.

For the compound `O=C(COc1ccc([N+](=O)[O-])cc1)Nc1cccc(C(=O)Nc2ccccc2C(=O)O)c1`, the inhibition is 13.9%. Regarding `CCOc1cccc2cc(C(=O)OCC(=O)Nc3c(C)cccc3CC)c(=O)oc12`, the inhibition was -77.6%.

As to `COC(=O)c1c(C)[nH]c(C(=O)/C=C/c2ccc(Cl)cc2)c1C`, the inhibition is -12.1%.

Consider `O=C(COC(=O)c1ccncc1)c1ccccc1`, for which the inhibition is -18.8%.

For the compound `Cc1cc(C(=O)CSc2nc(N)cc(=O)[nH]2)c(C)n1-c1cccc(F)c1`, the inhibition was -1.75%. On to `Cc1cccc(NS(=O)(=O)c2ccc(-c3cnc(C4CC4)o3)cc2)c1`, for which the inhibition was 50.5% (active).

Regarding `COc1ccc(OC)c(NC(=O)CN(C)CCOc2ccc(Br)cc2)c1`, the inhibition was 9.37%. Regarding `O=C(COC(=O)c1ccccn1)NNC(=O)c1ccc([N+](=O)[O-])cc1`, the inhibition was -4.92%. For `CC(C)(C)NC(=O)c1ccc(Cn2cc(C(F)(F)F)ccc2=O)cc1`, the inhibition is 9.78%. On to `NC(=O)C[n+]1cccc(C(N)=O)c1`, for which the inhibition was -13.6%. As for `O=C(Cc1cccc2ccccc12)NCCC1=CCCCC1`, the inhibition was 80.3% (active). Next, `Cc1ccccc1-n1nc(C)c2c1N=C1C(Cl)=CC(Cl)=CN1C2c1ccc(C(=O)O)cc1` (stereo not given): 1.29%; `CC1(C)C/C(=C(/C#N)C(N)=O)CCO1`: -13.2%; `Cc1cc(C)cc(NC(=S)NCCc2c[nH]c3ccccc23)c1`: 1.03%. Regarding `O=C(Nc1ccc2c(c1)OCCO2)C1CCCC1`, the inhibition was 81.7% (active). Turning to `CC(C)(CNC(=O)CNC(=O)C1CCCCC1)N1CCOCC1`, the inhibition is 6.69%. With `O=C(N[C@@H](Cc1c[nH]c2ccccc12)C(=O)O)OCC1c2ccccc2-c2ccccc21`, the inhibition is -9.94%. For `COc1ccc(Nc2ncnc3ccc(Br)cc23)c(OC)c1` the value was 84.4% (active); for `N#Cc1cccc(NC(=O)c2cc(C3CCCCN3C(=O)CCc3ccccc3)on2)c1` (stereo not given), 19.9%; for `CCOC(=O)C1(S(=O)(=O)c2ccc(Cl)cc2)CCN(Cc2ccccc2)CC1`, -14.2%.

`O=C(CC(O)(C(F)(F)F)C(F)(F)F)Nc1ccc(Cl)c(Cl)c1`: the inhibition is 59.2% (active). In the case of `O=C(Cc1ccccc1F)NC1CCSc2ccccc21` (stereo not given), the inhibition is 6.21%. Next, `COc1cccc(CCNC(=O)c2cccc(NC(=O)C3=C(C)OCCS3)c2)c1`: 13.6%; `CCCn1c(C(Cc2ccccc2)NC(=O)COC)nc2ccccc21` (stereo not given): -16.1%; `O=C(Cc1coc2ccc3ccccc3c12)NCc1cccs1`: -38.6%. On to `Cc1cccc(-n2c(SCC(N)=O)nc3c(c2=O)C2(CCCCC2)Cc2ccccc2-3)c1`, for which the inhibition is 51% (active).

On to `CCc1nc2ccc(C(=O)N3CCN(S(=O)(=O)CC)CC3)cn2c1N(C=O)CCC(C)C`, for which the inhibition is 0.5%. Regarding `Cc1c(C)n(Cc2ccc(Cl)cc2)c2ccc(C(=O)NCCCN3CCOCC3)cc12`, the inhibition was -9.92%. For `O=c1ccc2cc(S(=O)(=O)NCCCc3ccccc3)ccc2[nH]1` the value was -7.06%. As to `CCOc1ccc(C(=O)Nc2cc(Cl)ccc2-n2cncn2)cc1OC`, the inhibition was -3.58%.

On to `O=C(c1cc(COc2c(F)cccc2F)on1)N1CCSCC1`, for which the inhibition is -17%. Regarding `Cc1ccc(NC(=S)N(CCCN2CCCC2)Cc2cccn2Cc2ccc(Cl)cc2)cc1`, the inhibition was -45.1%. For `CC(C)NC(=O)N1Cc2cc(C(=O)NCC(F)(F)F)nc(-c3cccc(-c4cc5ccccc5o4)c3)c2[C@@H]1CCO` the value was 9.45%; for `Cc1ccsc1C(=O)OCC(=O)c1cc(C)n(CC2CCCO2)c1C` (stereo not given), 78.8% (active). On to `CC1CN(C(=O)c2ccccc2NS(=O)(=O)c2cccc([N+](=O)[O-])c2)CC(C)O1` (stereo not given), for which the inhibition was 8.71%. For `CSc1ncccc1C(=O)Nc1ccc2c(c1)OCO2`, the inhibition was -13.6%.

On to `c1c2c(cc3sc(N4CCCCC4)nc13)OCCO2`, for which the inhibition is 72.6% (active). Consider `COc1ccc(C)cc1NC(=O)CSc1cccc[n+]1[O-]`, for which the inhibition is 13%. `CC(C)(C)c1ccc(Oc2ccc(N)cc2)cc1`: the inhibition is 86.2% (active). Regarding `CC(=O)Nc1ccc(S(=O)(=O)NC2Cc3ccccc3C2)cc1`, the inhibition was -3.14%. As for `Cc1ccc(CS(=O)Cc2ccc(C(=O)N3CCOCC3)o2)cc1` (stereo not given), the inhibition was -4.44%.

For `Cc1nc2cc(NC(=O)CSc3nc4c(C)cccc4cc3C#N)ccc2s1`, the inhibition was 4.28%. As for `O=C1c2ccccc2S(=O)(=O)c2cc(N3CCN(c4ccccn4)CC3)ccc21`, the inhibition was 69.7% (active). In the case of `O=C1/C(=C\Nc2ccccc2)CCN1c1ncccn1`, the inhibition was -49.4%. Regarding `CCOC(=O)/C(C#N)=C\c1c(C)cc(C)c(COC(C)=O)c1C`, the inhibition is -28.3%. With `CC(=O)c1c(C)[nH]c(C(=O)OCC(=O)Nc2c(C)cccc2C)c1C`, the inhibition is 14.6%. In the case of `CCCCc1c(-c2ccc(Cl)cc2)ncn1CCc1ccccc1OC`, the inhibition was 38.5%. `COc1ccccc1CNC(=O)CN1CCC(n2cnc3cc(F)ccc32)CC1`: the inhibition is 2.42%. Take `COc1ccc(C(=O)Nc2ccccc2C(=O)N/N=C/c2ccc(O)c(OC)c2)cc1`: the inhibition is 84.9% (active).

Take `Cc1ccc2occ(/C=N/NC(=O)c3ccccc3C)c(=O)c2c1`: the inhibition is 57.9% (active). Next, `Cn1cnc2c1c(=O)n(Cc1ccccc1C#N)c(=O)n2C`: 2.82%; `Cc1cc(NS(=O)(=O)c2ccc(NC(=O)c3cccnc3)cc2)nc(C)n1`: 9.3%. Next, `O=c1c2ccccc2c(-c2ccc(F)cc2)nn1-c1ccc(C(F)(F)F)cc1`: -12.3%; `O=C(C1CCC(=O)N(C2CC2)C1)N1CCN(c2ccc(Cl)cc2)CC1` (stereo not given): -7.66%; `COc1cccc2cc(C(N)=O)/c(=N\NC(=O)c3ccccc3)oc12`: 73.1% (active).

Regarding `Cc1cnc(CN(C)C(=O)CC2C(=O)NCCN2Cc2cccc(F)c2F)[nH]1` (stereo not given), the inhibition is 3.88%. `COc1ccc(S(=O)(=O)N2CCC(C(=O)OCC(=O)c3ccccc3)CC2)cc1[N+](=O)[O-]`: the inhibition was -4.41%. Turning to `Clc1ccc(-c2cccc3nccn23)cc1`, the inhibition is -13.8%. For `COCCN(Cc1cc2cc3c(cc2nc1Cl)OCO3)C(=O)c1cccc(C)c1` the value was 19.8%. As to `CC(Oc1ccc(Br)cc1)C(=O)NCC(c1ccco1)N1CCCCC1` (stereo not given), the inhibition is 7.2%.

Consider `CC(C)CCNC(=O)c1ccc2c(Cl)c3c(nc2c1)CCC3`, for which the inhibition is 55.3% (active). Turning to `COc1ccc(C(=O)NC(C)CCc2ccccc2)c(OC)c1` (stereo not given), the inhibition was -16.4%. In the case of `OCc1nc(CO)n(Cc2ccccc2)n1`, the inhibition was 11.6%. With `O=C(Nc1ccccc1F)c1ccc(Cn2cc(Br)cn2)cc1`, the inhibition was -34.2%.

For the compound `CCN1CCN(C(=O)CCN2C(=O)c3ccccc3C2=O)CC1`, the inhibition is 13.8%. `CCN1CCN(CCNC(=O)c2ccc(/C=C3/Sc4ccccc4N(Cc4cccc(C)c4)C3=O)cc2)CC1`: the inhibition was 50.6% (active). As for `O=C(Nc1sc2c(c1-c1nc3ccccc3[nH]1)CCCC2)C1CC1`, the inhibition is -11.2%.

For `Cc1csc(NC(=O)CSc2nc(=O)cc(N)n2-c2ccc(F)cc2)n1`, the inhibition is -68.1%. As to `CCN(CC)C(=O)c1nc[nH]c1C(=O)N(C)Cc1ccccc1`, the inhibition was -9.82%. On to `CC(C)CCN1C(=O)c2ccc(C(=O)Nc3cccc(S(N)(=O)=O)c3)cc2C1=O`, for which the inhibition was 63.2% (active). For the compound `CS(=O)(=O)N(CC(=O)N1CCN(Cc2ccccc2)CC1)c1ccc2c(c1)OCCO2`, the inhibition was 19.4%. With `NS(=O)(=O)c1cccc(NC(=O)COC(=O)c2cc([N+](=O)[O-])ccc2N2CCCC2)c1`, the inhibition was -3.22%. As for `COc1cc(N2C(=O)CSC2=S)cc(OC)c1OC`, the inhibition was 33.1%.

In the case of `CCCc1ccc(-c2c(C)sc(NC(=O)c3ccnn3C)c2C#N)cc1`, the inhibition was 61.4% (active). `COc1cccc(N2CCN(C(=O)C3CCCN(S(=O)(=O)c4cnc[nH]4)C3)CC2)c1` (stereo not given): the inhibition was -3.43%.

Regarding `CCN(CC)CCNC(=O)c1ccc(NS(=O)(=O)c2ccc3c(c2)OCCO3)cc1`, the inhibition was 16.6%. Take `Cc1ccnc(NC(=O)CCNS(=O)(=O)c2ccc(C)c(C)c2)c1`: the inhibition is 29.5%. As to `O=S(=O)(c1ccc(Br)cc1)N1CCC(c2nc3ccccc3[nH]2)CC1`, the inhibition is 2%. For `COc1cccc(NC(=O)C(Sc2nc3ccccc3c(=O)n2CC(C)C)c2ccccc2)c1` (stereo not given) the value was -17.8%; for `Clc1ccc(Cn2ncc3c(NCc4cccnc4)ncnc32)cc1`, 58.7% (active); for `COc1ccccc1-c1oc2ccccc2c1C#CCCCCO`, 2.78%. For `O=C(Nc1ccc(Cl)cc1)/C(=C1\CCCN1)[N+](=O)[O-]` the value was -75.7%; for `COc1ccc2nc(-c3ccccn3)ccc2c1`, 6.94%; for `CCN1CCCC1CNC(=O)c1cc2cc(OC)c(OC)cc2[nH]1` (stereo not given), -3.54%. For `Cc1nc2ccccc2c(=O)n1NC(=O)c1ccc(Cl)c([N+](=O)[O-])c1` the value was 73.3% (active).
